This is an account of results in the supplement of paper PMC6555819.

This test has as its system VDR:RXRa (NR concentration 270 nM, RXRa partner concentration 90 nM). Description: PBM binding z-score (relative to random genomic background probes); higher = stronger binding; sequences stand for … in GC…GCGATTGACAGCGTAGAATGAAGG
The protocol: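 Protein-binding microarray (Agilent 4x180K custom design, double-stranded 60-nt probes: 5' GC cap, 34-nt variable region, 24-nt constant primer region; full probe sequence given). Purified or IVT nuclear receptor:RXRα heterodimers (3:1 NR:RXRα, mostly 270:90 nM) or homodimers were incubated for 1 h in PBS with 2% milk and no ligand, then detected with Alexa488 antibodies. Fluorescence from o1-orientation probes (~5 replicates averaged) was converted to z-scores against 500 random hg19 background probes. Variable regions are seed direct-repeat (DR0–DR5) sites, all their single-nucleotide variants and half-site ablations.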
Turning to AGAATGAGGTTATTAAGCTCAGGGAATTGCGGTC, the PBM binding z-score was 1.38.

For the sequence CAAACTAGGTCACAGAGGTCCAAGTCCGTGCGTA, the PBM binding z-score amounted to 5. In turn, AGAACGAGGGCACGCTAAGTTGATAGCAGAGTAG came in with a PBM binding z-score of 1.65. TGAATGAGGTTATAAGATCAGGTAACGTTGCAAA showed a PBM binding z-score of 1.14. The sequence CCTAGTTGGTCAGGAGATCACACACCGGATATGA came in with a PBM binding z-score of 0.242. AAAACAGGGTCACTAGGCCAGAGTAGGTACGAAT returned a PBM binding z-score of 4.38. As to ATCTCTAGGTAAAGAGAGTTCAGTGAATGCAAAT, the PBM binding z-score was found to be 3.33. The sequence ACTTACGGGTCAACGAGCTTATAGCACGCGTATA had a PBM binding z-score of 3.97.

On to CCTGCTAGGTCATGATCAGCTAATCTACAGTATG, for which the PBM binding z-score was determined as 1.41. In the case of CCTACTGGGCCACGAAAGGTCATTGCTTCAGTGA, the PBM binding z-score worked out at 4.23. The value for TATATAGGGTCAAAGGCCAGAGTACGAATGTCGA was 4.75; that for GGAACGAGGGCAAAGTTGAAAGCATCTGTCGACG was 1.76; that for CAGCCTAGGTCAGGGCCAGTTTAGGAGGAACGTT was 0.723.

CGAACTAGGTCATTGACTGGACAGTGAATAGTAA had a PBM binding z-score of 1.68. For CGTCCACGGTCAAGGTCAGTGAAAGAGACTCGAA the value was 1.43; for CCAGACAGGAGAGAAGGTAACTCAGCCTCGATTA, -0.312; for CCGACTGGGGCAGCAAGGTTACCATACCATCCGG, 1.25. With ATCGAAACGTCGAGGTGAGTATAGAGAAAGGGAA, the PBM binding z-score was -0.325.

In the case of AGAACGAGGGCACGCTGAGTTGATAGCCGAGTAG, the PBM binding z-score came out at 2.07.

As for TCGAGTAGGGTACCAATGGGGCATTCAGCTTTCT, the PBM binding z-score is -0.337.

For the sequence ATACGTAGGTTAGCTGGGGTCATTCAGACTAGGC, the PBM binding z-score is 6.12. The value for GCTAGTTGGTCAGTTAAAGGTCACACACCGGTCG was 3.95; that for CCGCGGAGGACAGAAGGTCAGAGCTGTCCGCTTT was 0.646. For AGAATGAGGTTAAGATGAGGGAAACAGAATACAT the value was 1.43; for CCTACTGGGCCACGAAAGGTCATAGATTCAGTGA, 3.89.

The sequence CCAGAAAGGTGAGAAGGTAACTCAGCCTCGATTA returned a PBM binding z-score of 0.43. Consider TCTTGGAGATCAACAGGAGGTTAAGAAAGATCGA, for which the PBM binding z-score was determined as 0.539. TTAGCAAGGTGAAAGGTCGTTGATGCACGCCTTG showed a PBM binding z-score of 2.93. The value for CCGACTGGGGTAGAAAGGTTACCATACCATCCGG was 0.692; that for CCTACTGGGCCAAAAGTCATTGATTCCAATGCTC was -0.0662; that for GCGACTGGGGGATCAGCAGGTTACCATAACTTAA was 0.855. For CGAACTAGGTCATAGACAGGACAGTGAATAGTAA the value was 1.78. In turn, TCTGCTAGCTCAGTTGGTCAGCTAACGAGCTGCC gave a PBM binding z-score of -0.839. For TCACATAGGTAAAAGGTGAAAGTCGGTGTGGTAA the value was 1.8; for ATCGAAAGGTCGTGAGGAGAGTATACAGAAAGGC, 3.11. As for ACTTACGGGTCAACGAGGTTATTGCACGCGTATA, the PBM binding z-score is 8.05.

Regarding ATATGTAGATTATCGGGTCATTCAGTTTGCGCAT, the PBM binding z-score worked out at 4.87. Consider TTACCAAGGTAAAGGTCGTTGATCCCTCTGTAGA, for which the PBM binding z-score came to 2.34.

The sequence ACCATTAGTTGAGACGAGGGCAACCGATAGGTTG gave a PBM binding z-score of 0.755. CCGACTGGGGCATTAGGTTACCATAAGCCAGCCC showed a PBM binding z-score of -0.353.
